Holding throughout (test): BK channel mutant inhibitors and activators – cell-based, U2OS BacMam, thallium flux, beta subunits, selectivity assay, profiling panel (AID 1259406);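 further: initial slope of Thallos dye fluorescence rise after thallium is added; log ratio against the mean of 0.3% DMSO vehicle wells on the same plate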
For one assay, the system named is F380Y/beta2Delta. The note with it: U2OS BacMam BK variants, at 30 µM.
The next assay concerns F380Y/beta4. The conditions noted are these: U2OS BacMam BK variants, at 30 µM.
Assay [1] addresses Calcium-activated potassium channel subunit alpha-1 (Homo sapiens) + Leucine-rich repeat-containing protein 26 (Homo sapiens) (UniProt Q12791+Q2I0M4). The note with it: U2OS BacMam BK variants, F380Y/Slo1WT/gamma1, at 30 µM.
Another assay concerns R275C. The conditions noted are these: U2OS BacMam BK variants, at 30 µM.
In the next assay the test system is R275C/beta1. The conditions noted are these: U2OS BacMam BK variants, at 30 µM.
The next assay deals with R275C/beta2Delta. The note with it: U2OS BacMam BK variants, at 30 µM.
A further assay concerns R275C/beta4. The note with it: U2OS BacMam BK variants, at 30 µM.
Another assay concerns R275C/Slo1WT/beta2. The note with it: U2OS BacMam BK variants, at 30 µM.

For 15 molecules, log fold change Tl+ flux results are on record in PubChem BioAssay.

The structures appear in SMILES notation. “And” between values parts separate entries of the source, which are not always exact repeats. Equal values may be shown once. A number with no mark means an inactive call. The source made the active and inactive calls.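 How the source made its calls: active means thallium flux through the channel raised or lowered by more than 3 SD from vehicle-only wells, actives on both sides; inactive means the rest.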

Chain of Calcium-activated potassium channel subunit alpha-1 (Homo sapiens) + Leucine-rich repeat-containing protein 26 (Homo sapiens) (Q2I0M4 whole entry, looked up, one chain of several): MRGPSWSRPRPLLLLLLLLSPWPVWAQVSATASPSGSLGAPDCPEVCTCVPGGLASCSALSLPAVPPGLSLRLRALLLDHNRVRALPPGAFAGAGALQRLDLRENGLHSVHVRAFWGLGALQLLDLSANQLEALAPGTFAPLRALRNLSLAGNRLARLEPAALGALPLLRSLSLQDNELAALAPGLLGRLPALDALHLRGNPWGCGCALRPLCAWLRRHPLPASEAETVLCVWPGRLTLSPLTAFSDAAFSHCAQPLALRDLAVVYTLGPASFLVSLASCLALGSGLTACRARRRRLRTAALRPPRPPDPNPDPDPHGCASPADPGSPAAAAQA

With `COc1ccccc1N1CCN(CC(O)COc2cccc3ccccc23)CC1` (stereo not given), the log fold change Tl+ flux in the assay with F380Y/beta2Delta was -0.0539; in the assay on F380Y/beta4 it was -0.114 (active); in assay [1], 0.00615; in the assay with R275C it was -0.067; in the assay with R275C/beta1, 0.198 (active); in the assay with R275C/beta2Delta, -0.0952. The log fold change Tl+ flux is 0.167 (active) in the assay on R275C/beta4 and -0.0505 in the assay on R275C/Slo1WT/beta2.

As to `CN(C)CC[C@@H](c1ccc(Cl)cc1)c1ccccn1`, the log fold change Tl+ flux is 0.0413 in the assay with F380Y/beta2Delta; 0.0471 in the assay with F380Y/beta4; -0.00445 in assay [1]; -0.0353 in the assay with R275C; 0.0461 in the assay with R275C/beta1; 0.00905 with R275C/beta2Delta. The log fold change Tl+ flux in the assay on R275C/beta4 was 0.0349; with R275C/Slo1WT/beta2, 0.0166.

Regarding `COc1ccc(C(=O)NCc2ccc(OCCN(C)C)cc2)cc1OC`, the log fold change Tl+ flux in the assay on F380Y/beta2Delta was -0.0465; in the assay with F380Y/beta4, -0.0244; in assay [1], -0.0979 (active); in the assay on R275C, -0.0872; with R275C/beta1, -0.00904; in the assay on R275C/beta2Delta, -0.0505. Also, the log fold change Tl+ flux with R275C/beta4 was 0.0059; with R275C/Slo1WT/beta2, 0.00939.

For the molecule `CCOC(=O)[C@H](CCc1ccccc1)N[C@@H](C)C(=O)N1[C@H](C(=O)O)C[C@@H]2CCC[C@@H]21`, the log fold change Tl+ flux in the assay on F380Y/beta2Delta is 0.0153 and 0.0206; with F380Y/beta4, 0.00789 and 0.00803; in assay [1], -0.0126 and 0.00594; in the assay with R275C it was 0.0107 and 0.01; with R275C/beta1, -0.0118 and -0.0507; in the assay on R275C/beta2Delta it was -0.0152 and 0.00655. Further, the log fold change Tl+ flux with R275C/beta4 was 0.00822 and 0.0154; with R275C/Slo1WT/beta2 it was -0.0515 and 0.000239.

Take `CCOC(=O)O[C@]1(C(=O)OCCl)CC[C@H]2[C@@H]3CCC4=CC(=O)C=C[C@]4(C)[C@H]3[C@@H](O)C[C@@]21C`: the log fold change Tl+ flux is -0.0465 in the assay with F380Y/beta2Delta; 0.0515 with F380Y/beta4; 0.0345 in assay [1]; -0.0297 in the assay with R275C; 0.0209 in the assay on R275C/beta1; 0.00232 in the assay with R275C/beta2Delta. For the same molecule, the log fold change Tl+ flux with R275C/beta4 is 0.00823; in the assay on R275C/Slo1WT/beta2, 0.00305.

As for `CCc1oc2ccccc2c1C(=O)c1cc(Br)c(O)c(Br)c1`, the log fold change Tl+ flux is 0.479 (active) in the assay with F380Y/beta2Delta; 0.628 (active) in the assay on F380Y/beta4; 0.428 (active) in assay [1]; 0.0187 in the assay on R275C; 0.704 (active) in the assay on R275C/beta1; 0.431 (active) in the assay on R275C/beta2Delta. Moreover, the log fold change Tl+ flux in the assay with R275C/beta4 was 0.722 (active); in the assay on R275C/Slo1WT/beta2, 0.347 (active).

Take `CC(C(=O)O)c1ccc(CC2CCCC2=O)cc1` (stereo not given): the log fold change Tl+ flux in the assay with F380Y/beta2Delta was -0.0349; in the assay with F380Y/beta4, -0.0649; in assay [1] it was -0.0398; in the assay with R275C it was -0.0259; in the assay on R275C/beta1, 0.00328; in the assay with R275C/beta2Delta, 0.0267. For the same molecule, the log fold change Tl+ flux with R275C/beta4 is -0.000172; in the assay with R275C/Slo1WT/beta2, 0.00782.

In the case of `CCOc1cc(N)c(Cl)cc1C(=O)NCC1CN(Cc2ccc(F)cc2)CCO1` (stereo not given), the log fold change Tl+ flux was 0.0207 with F380Y/beta2Delta; -0.0442 in the assay on F380Y/beta4; 0.0207 in assay [1]; -0.0128 in the assay on R275C; 0.0447 in the assay with R275C/beta1; 0.108 (active) with R275C/beta2Delta. For the same molecule, the log fold change Tl+ flux with R275C/beta4 was 0.0132; with R275C/Slo1WT/beta2, 0.00286.

Take `CC(C)(C)NC(=O)[C@@H]1CN(Cc2cccnc2)CCN1C[C@@H](O)C[C@@H](Cc1ccccc1)C(=O)N[C@H]1c2ccccc2C[C@H]1O`: the log fold change Tl+ flux in the assay with F380Y/beta2Delta is -0.0728; in the assay on F380Y/beta4, -0.0768; in assay [1] it was 0.0169; in the assay with R275C, -0.0278; with R275C/beta1, -0.00667; in the assay with R275C/beta2Delta it was -0.0261. Further, the log fold change Tl+ flux with R275C/beta4 is 0.0581; in the assay with R275C/Slo1WT/beta2 it was 0.101 (active).

Turning to `CN1CCC(=C2c3ccccc3CC(=O)c3sccc32)CC1`, the log fold change Tl+ flux was 0.00285 with F380Y/beta2Delta; 0.0281 with F380Y/beta4; 0.0191 in assay [1]; -0.082 in the assay on R275C; 0.0422 in the assay on R275C/beta1; 0.0873 with R275C/beta2Delta. The results for the log fold change Tl+ flux in the assay with R275C/beta4 and with R275C/Slo1WT/beta2 were 0.0237 and 0.0313, respectively.

Consider `CCC(=O)O[C@]1(C(=O)SCF)[C@H](C)C[C@H]2[C@@H]3C[C@H](F)C4=CC(=O)C=C[C@]4(C)[C@@]3(F)[C@@H](O)C[C@@]21C`, for which the log fold change Tl+ flux in the assay with F380Y/beta2Delta was 0.0505; with F380Y/beta4, 0.0435; in assay [1], 0.0105; with R275C it was -0.00436; with R275C/beta1, -0.000971; in the assay with R275C/beta2Delta, 0.027. The log fold change Tl+ flux was 0.00493 in the assay with R275C/beta4 and 0.0478 in the assay with R275C/Slo1WT/beta2.

Take `Nc1nc2c(ncn2COC(CO)CO)c(=O)[nH]1`: the log fold change Tl+ flux in the assay on F380Y/beta2Delta is 0.0461; in the assay with F380Y/beta4 it was 0.0377; in assay [1] it was -0.00437; in the assay on R275C, 0.0708; with R275C/beta1 it was -0.0192; with R275C/beta2Delta, 0.0472. Moreover, the log fold change Tl+ flux in the assay with R275C/beta4 was -0.0224; in the assay with R275C/Slo1WT/beta2 it was -0.00303.

For the molecule `OCc1cccnc1`, the log fold change Tl+ flux with F380Y/beta2Delta was 0.033; with F380Y/beta4, 0.017; in assay [1], -0.0204; in the assay with R275C it was -0.0301; in the assay on R275C/beta1, -0.00726; with R275C/beta2Delta, -0.015. Moreover, the log fold change Tl+ flux is -0.00528 with R275C/beta4 and 0.0162 in the assay on R275C/Slo1WT/beta2.

Take `CCOc1cc(CC(=O)N[C@@H](CC(C)C)c2ccccc2N2CCCCC2)ccc1C(=O)O`: the log fold change Tl+ flux is 0.217 (active) with F380Y/beta2Delta; 0.297 (active) with F380Y/beta4; 0.0882 in assay [1]; -0.00436 in the assay on R275C; 0.495 (active) in the assay with R275C/beta1; 0.262 (active) in the assay on R275C/beta2Delta. For the same molecule, the log fold change Tl+ flux in the assay on R275C/beta4 is 0.161 (active); with R275C/Slo1WT/beta2, 0.0386.

As to `CC(C)NCC(O)COc1ccc(CCOCC2CC2)cc1` (stereo not given), the log fold change Tl+ flux in the assay on F380Y/beta2Delta was 0.0281; in the assay with F380Y/beta4, 0.0205; in assay [1], -0.00804; in the assay with R275C it was 0.0179; with R275C/beta1, 0.00923; with R275C/beta2Delta it was -0.0652. Moreover, the log fold change Tl+ flux in the assay on R275C/beta4 is -0.0167; in the assay on R275C/Slo1WT/beta2, -0.00955.
